# Screens as filed in PubChem BioAssay.
# PD-1 reversal – activators reversing PD-1 mediated T-cell inhibition, primary screen, luminescence, primary human CD4 T cells, PD-L1 beads. CellTiter-Glo 96 h. activation, % (concentration not given with the values). 29,000 tested, under 10 active; call rule not given here;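 also: 0% = median vehicle wells and 100% = positive control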
# NOMO-1 viab – NOMO-1 AML cell viability reduction, primary screen, STK33 inhibitor project, CellTiter-Glo luminescence; inhibition, % (test concentration not listed); actives 7.5% (n = 37,000); NOMO-1 AML viability, 72 h; AID 2330, 2010; in the data active = inhibition above about 80%; inconclusive = no clear call, values can overlap the other calls
# U2OS ROS induce – ROS inducers in U2OS cancer cells, primary screen, cell-based, H2DCF-DA fluorescence; U2OS ROS induction; ROS induction (% of piperlongumine), % at 10 µM; actives 2% (n = 46,000); AID 624156, 2012; in the data active = ROS induction above about 79%, passing the limit was not always enough; inconclusive = no clear call, values can overlap the other calls;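 also: 0% = DMSO vehicle median and 100% = reference compound median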
# YB-1 expr inh – inhibitors of YB-1 gene expression, primary screen, cell-based, fluorescence. U2OS, qRT-PCR YB-1 vs CDIP delta delta Cp, 16 h; active compounds read high; zero = DMSO, each unit about twofold. delta delta Cp (YB-1 minus CDIP) (no concentration beside the values). actives 0.37% (n = 30,000). AID 434959, 2010;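 active = delta delta Cp rounded down to an integer at or above 3, about 3 SD of DMSO wells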;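 also: higher means less YB-1 transcript or more CDIP transcript relative to DMSO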
# Active calls of the source: *; ? = inconclusive; . = not tested or not shown. Shown is part of a subset that was picked to be rich in hits.
SMILES,PD-1 reversal,NOMO-1 viab,U2OS ROS induce,YB-1 expr inh
NC(=O)CSc1nc(N)c(-c2ccccc2)c(=O)[nH]1,.,15,.,.
O=C(Oc1cc(=O)oc2c1c(=O)n1c3c(cccc23)CC1)c1ccccc1,-1,140*,37,-0.85
O=C1NCc2c1c1c3ccccc3[nH]c1c1[nH]c3ccccc3c21,-4,97*,31,0.31
COC(=O)CCCCCCC(=O)N/N=C/c1ccc(O)cc1Br,.,.,43,-0.091
O=C(O)CC1CCC(CC(O)/C=C\C/C=C\CCCCCO)O1 (configuration not stated),1,117*,5,1.6
Cc1ccc(-c2csc3nnc(SCC(=O)c4ccc(Cl)c(Cl)c4)n23)cc1,-6,103*,-1,.
COc1ccc(CN(C)C[C@H]2OCCCC[C@@H](C)Oc3ccc(NC(=O)Nc4ccc(OC)cc4)cc3C(=O)N([C@H](C)CO)C[C@@H]2C)cc1,-1,8,122*,0.53
CS(=O)(=O)N(CC(=O)Nc1ccc(C(F)(F)F)cc1)c1cccc(C(F)(F)F)c1,-5,67,-10,.
C[C@H](CO)N1C[C@H](C)[C@H](CN(C)Cc2ccc(-c3ccccc3)cc2)Oc2c(NC(=O)Nc3ccc(C(F)(F)F)cc3)cccc2C1=O,-2,82*,10,0.57
CC(N=C1CC(C)(C)CC(=O)/C1=C(O)/C=C/c1ccccc1)C(=O)O (configuration not stated),.,.,-22,.
COc1ccc(Cl)cc1N(CC(=O)Nc1cc(Cl)ccc1Cl)S(C)(=O)=O,.,1,.,.
C[C@@H]1CN([C@@H](C)CO)C(=O)c2cccc(NC(=O)C3CC3)c2O[C@@H]1CN(C)Cc1ccc(Oc2ccccc2)cc1,2,7,11,0.53
Cc1cc(C)c(C#N)c(SCc2cc(=O)[nH][nH]2)n1,-3,27,-2,-0.39
C[C@H]1CN([C@@H](C)CO)C(=O)Cc2cc(NS(=O)(=O)c3cn(C)cn3)ccc2O[C@@H]1CN(C)Cc1ccncc1,1,20,79*,-0.27
C[C@H]1CN([C@@H](C)CO)C(=O)c2cc(NC(=O)Nc3cccc4ccccc34)ccc2O[C@@H]1CN(C)Cc1ccc(-c2ccccc2)cc1,-4,102*,?,0.15
CC(=O)N1CCN(c2ccc(OCC3CO[C@](Cn4ccnc4)(c4ccc(Cl)cc4Cl)O3)cc2)CC1 (some centres not stated),.,107*,54,0.18
C[C@H](CO)N1C[C@H](C)[C@H](CN(C)Cc2ccc(Oc3ccccc3)cc2)Oc2ccc(NS(=O)(=O)c3ccc(F)cc3)cc2CC1=O,1,126*,114*,-0.092
COc1cc(OC)c(C2=NOC(C(=O)NCc3ccco3)C2)cc1Cl (configuration not stated),1,129*,4,.
Cn1c2ccccc2c2nnc(SCC(=O)Nc3ccc(Cl)cc3)nc21,2,2,20,.
NC(=O)COc1ccc(Cl)cc1,.,.,-7,.
CC(C)CC1NC(=O)C(CC(C)C)N(O[C@@H]2O[C@H](COC(=O)CCC(=O)O)[C@@H](O)[C@H](O)[C@H]2O)C1=O (some centres not stated),-6,119*,-8,4.9*
C[C@@H]1CN([C@H](C)CO)C(=O)c2cccc(NC(=O)Nc3ccc(F)cc3)c2O[C@H]1CN(C)Cc1ccc2c(c1)OCO2,-5,97*,87*,-0.53
C[C@@H]1CN([C@@H](C)CO)C(=O)c2cc(NC(=O)NC3CCCCC3)ccc2O[C@@H]1CN(C)Cc1ccc(Cl)c(Cl)c1,-1,22,32,0.1
CCCC1CCC(c2ccc(OC(=O)c3cccnc3)cc2)CC1 (configuration not stated),0,54,18,-0.5
COc1cccc(/C=C/c2cc(C(F)(F)F)[nH]c(=O)n2)c1OCC(=O)O,0,-11,17,.
SMILES,PD-1 reversal,NOMO-1 viab,U2OS ROS induce,YB-1 expr inh
CCC(=O)Nc1sc(Cc2ccccc2)c(C)c1C(=O)OC,.,.,3,.
O=C(CCc1nc(-c2ccccc2Cl)no1)Nc1cccc([N+](=O)[O-])c1,1,50,-1,.
CS(=O)(=O)N(CC(=O)Nc1c(F)cccc1F)c1cc(Cl)c(Cl)cc1Cl,2,39,-14,.
C[C@@H]1CN([C@H](C)CO)C(=O)c2cccc(NC(=O)Nc3ccccc3)c2O[C@@H]1CN(C)Cc1ccc(C(=O)Nc2ccccc2N)cc1,-5,128*,28,-0.8
O=C(NCc1ccc2c(c1)OCO2)c1cccc2ccccc12,.,.,-7,.
Cc1ccc(NC(=O)Cn2nc(C)c([N+](=O)[O-])c2C)cc1C,-1,14,169*,.
C[C@H]1CN([C@@H](C)CO)C(=O)Cc2cc(NC(=O)Nc3ccc(F)cc3)ccc2O[C@H]1CN(C)Cc1ccccc1,0,11,40,0.016
C=CCNC(=O)[C@H]1[C@@H]2C(=O)O[C@@H](c3ccccc3)[C@@H](c3ccccc3)N2[C@@H](c2ccc(OCCO)cc2)[C@]12C(=O)Nc1ccc(C#CCC(C(=O)OC)C(=O)OC)cc12,.,.,157*,-0.063
C[C@H](CO)N1C[C@H](C)[C@H](CN(C)Cc2ccc(-c3ccccc3)cc2)Oc2c(NC(=O)c3ccc(-c4nccs4)cc3)cccc2C1=O,0,88*,31,0.44
COc1ccc(NC(=O)CSc2nc3scc(C)c3c(=O)[nH]2)cc1,1,-6,91*,.
C[C@H]1CN([C@@H](C)CO)C(=O)Cc2cc(NC(=O)Nc3ccccc3)ccc2O[C@@H]1CN(C)C(=O)Nc1ccc(C(F)(F)F)cc1,0,10,40,-0.15
Cc1ccn2cc(-c3cccc(NS(=O)(=O)c4cccc([N+](=O)[O-])c4)c3)nc2c1,2,38,7,.
COC(=O)c1cc(C(=O)OC)cc(-n2c(C)cc(C(=O)CSc3nc(C)cc(C)c3C#N)c2C)c1,1,23,48,.
Cc1ccc(S(=O)(=O)Nc2ccc3c(c2)C(=O)N([C@@H](C)CO)C[C@@H](C)[C@@H](CN(C)C(=O)Nc2ccc(C(F)(F)F)cc2)O3)cc1,-3,111*,21,-0.032
C=CCn1c(-c2cccs2)nc(-c2ccccc2)c1-c1ccccc1,-5,121*,57,0.37
C[C@@H]1CN([C@@H](C)CO)C(=O)c2cccc(NC(=O)Nc3ccccc3)c2O[C@@H]1CN(C)Cc1ccc(Cl)c(Cl)c1,-3,116*,29,-0.2
CC(=O)Nc1ccc2oc3ccccc3c2c1,0,4,-2,0.098
COC(=O)C(C)Sc1nnc2c3ccccc3n(Cc3ccccc3)c2n1 (configuration not stated),-5,3,146*,.
COc1ccc(CN(C)C[C@@H]2Oc3ccc(NC(=O)Nc4ccc(C(F)(F)F)cc4)cc3C(=O)N([C@@H](C)CO)C[C@H]2C)cc1,.,117*,-6,0.39
Cc1ccc(S(=O)(=O)N(Cc2cc3cccc(C)c3[nH]c2=O)c2ccccc2)cc1,-3,116*,.,.
